Rows were chosen to be rich in hits. Some 2% of all compounds tested hit in one or more screens of this group.
NALP1 yeast inh = blocks the NALP1 inflammasome reconstituted in yeast | 0.61% of 280,000 active | S. cerevisiae NALP1/ASC/caspase-1 growth, X-gal OD620, 72 h | inhibition, % at 10 µM; in the data active = inhibition mostly above about 24%, no sharp cut-off; inactive = mostly below about 32%
A3A deaminase = inhibitors of human APOBEC3A DNA deaminase. P31941. recombinant A3A, FAM/TAMRA ssDNA deamination fluorescence. inhibition, % at 20 µM. 0.41% of 330,000 active;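 active = at least 40% inhibition at 20 µM here, with at most 30% in a related deaminase screen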;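 also: plate controls were A3A with DMSO for no effect and wells lacking A3A enzyme for full effect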
Fh CTSL1 inh = blocks F. hepatica cathepsin L1 in PFM18AAP counter-screen | recombinant F. hepatica cathepsin L1, Z-Leu-Arg-MCA fluorescence | inhibition, % at 5.96 µM | 0.49% of 300,000 active;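 active = inhibition above the mean of all tested compounds plus 3 SD, set per screening campaign, cut at about 17% in these data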;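 also: 0% = plate median of test compound wells and 100% = 1 µM Z-Phe-Ala-diazomethylketone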
APOBEC3G inh = blocks human APOBEC3G single-stranded DNA deamination; Q9HC16; recombinant A3G, ssDNA deamination FAM/TAMRA fluorescence; inhibition, % at 20 µM; 0.28% of 330,000 active;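 active = inhibition of at least 40% at 20 µM, with no more than 30% in the related APOBEC3A deaminase screen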;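 also: plate controls were DMSO wells with A3G for no effect and wells lacking A3G enzyme for full effect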
Target sequence (Q9HC16 whole entry, looked up): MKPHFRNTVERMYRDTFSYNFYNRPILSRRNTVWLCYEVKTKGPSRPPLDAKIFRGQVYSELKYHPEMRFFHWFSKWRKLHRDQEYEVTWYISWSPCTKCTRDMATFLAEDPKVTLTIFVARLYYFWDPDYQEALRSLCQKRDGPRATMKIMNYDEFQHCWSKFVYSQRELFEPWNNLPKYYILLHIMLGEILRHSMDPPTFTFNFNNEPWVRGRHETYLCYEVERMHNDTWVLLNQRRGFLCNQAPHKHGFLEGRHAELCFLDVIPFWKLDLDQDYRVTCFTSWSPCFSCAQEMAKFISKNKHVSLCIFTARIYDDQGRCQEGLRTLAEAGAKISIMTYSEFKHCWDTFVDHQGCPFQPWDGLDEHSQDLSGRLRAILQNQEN
HGIII-sPLA2 inh = Blocks human group III sPLA2 activity; QFRET BODIPY PC-A2 liposome hydrolysis, fluorescence; inhibition, % at 12.2 µM; 0.56% of 370,000 active; AID 743126;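 active = inhibition above mean plus 3 SD of compounds lying within the high and low control bounds, cut at about 19% in these data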;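 also: 0% = median of test compound wells and 100% = no enzyme DMSO wells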
sPLA2 confirm = human GIII-sPLA2 inhibition, confirmation; inhibition, % at 12.2 µM; shares compounds with HGIII-sPLA2 inh; recombinant hGIII-sPLA2, BODIPY PC-A2 QFRET fluorescence; 34% of 2,000 active; AID 743280;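 active = mean inhibition across triplicates above the hit cutoff set in the earlier primary screen, cut at about 19% in these data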;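 also: 0% = enzyme with DMSO and 100% = DMSO wells lacking enzyme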
BODIPY interf = optically interferes with 535nm fluorescence in sPLA2 counter-screen; shares compounds with HGIII-sPLA2 inh; BODIPY FL product fluorescence interference, QFRET; inhibition, % at 12.2 µM; 8.5% of 2,000 active;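 active = average inhibition above the solvent-only control mean plus 3 SD, cut at about 6% in these data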;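 also: 0% = DMSO with substrate plus product and 100% = DMSO with substrate alone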
BODIPY interf DR = 535nm optical interference dose response, HGIII-sPLA2 counter-screen. BODIPY FL product fluorescence interference, cell-free. shares compounds with HGIII-sPLA2 inh. IC50, µM. 240 tested, under 10 active;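 active = IC50 at or below 10 µM; inactive = IC50 above 10 µM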
The depositor's hits bear a star; x = not tested or not shown; ! = a repeat was not active.

SMILES	NALP1 yeast inh	A3A deaminase	Fh CTSL1 inh	APOBEC3G inh	HGIII-sPLA2 inh	sPLA2 confirm	BODIPY interf	others
Cc1onc(-c2ccccc2)c1C(=O)NC(=S)NNC(=O)c1ccc(O)cc1O	23	2	1	-4	23*	23*	3
C(=N\Nc1nc2ccccc2[nH]1)/c1cccc2cccnc12	-1	0	2	-2	37*	19	2
S=c1nn[nH]c2ccccc12	x	x	x	x	23*	10	-1
O=C(Nc1nc(-c2ccccn2)cs1)c1ccc(Br)s1	13	5	2	1	38*	27*	0
C/C(=N/NC(=O)c1ccco1)c1ccc(NC(=O)c2ccc(F)cc2)cc1	28	3	1	5	23*	10	-8
Nn1c(SCc2ccc([N+](=O)[O-])cc2)nnc1-c1cc(-c2ccccc2)n[nH]1	x	x	x	x	11	x	x
Nc1sc(-c2ccccc2)cc1-c1n[nH]c(=S)n1C1CCCCC1	-5	-2	0	-11	7	x	x
CCCCn1c(N)c(N(CCOC)C(=O)c2ccc(F)c(S(=O)(=O)N3CCOCC3)c2)c(=O)[nH]c1=O	x	0	2	-9	20*	7	-5
CN(Cc1ccccc1)C(=O)OCc1cn(Cc2cccc(F)c2F)nn1	x	x	x	x	-2	x	x
COc1ccc2c(c1)NC(=O)[C@@]2(CCN1C(=O)c2ccccc2C1=O)c1[nH]c2ccccc2c1CCN1C(=O)c2ccccc2C1=O	x	x	x	x	-2	x	x
Cc1cccc(NC(=O)NNC(=O)c2ccc3ccccc3c2O)c1	4	0	x	-3	29*	30*	2	BODIPY interf DR=>122
FC(F)(F)c1cc(-c2ccccc2)nc(N2CCCCCC2)n1	3	1	0	-3	20*	5	-5
CCCP(=O)(CCC)CCP(=O)(c1ccccc1)c1ccccc1	14	-2	-1	1	20*	4	-11
CCOC(=O)c1cnc2ccc(OC)cc2c1NCc1ccccc1	32	4	6	-6	1	x	x
Cc1cccc(C(=O)NNC(=S)NC(=O)c2cccs2)c1	-5	-3	3	7	28*	27*	4
COc1ccc(Br)cc1CN(C)C(C)C(=O)Nc1cc([N+](=O)[O-])ccc1OC (centres undefined)	13	-1	-1	-2	20*	8	-8
CCCCCCCCN1C(=O)[C@@H](CC(=O)NCc2cccc3ccccc23)C[C@@]2(C(=O)OC)C1=C[C@H](COCc1ccccc1)O[C@@H]2C	x	x	x	x	-21	x	x
S=C(Nc1ccccc1)Nc1nc2ccccc2n1CCOc1ccccc1	16	-4	2	-6	21*	25*	0
O=C(N/N=C/c1ccc(Cl)cc1Cl)c1cccc(N2CCCC2=O)c1	6	-1	0	-1	5	x	x
COCc1cc(=O)[nH]c(=S)[nH]1	18	-3	-3	-4	-2	x	x
COC(=O)C[C@H]1CC[C@@H]2[C@H](COc3ccc(NC(=O)c4cccc(Cl)c4)cc3C(=O)N2C)O1	x	x	x	x	-3	x	x
C(=NOCCc1ccccc1)c1cccnc1	x	x	x	x	20*	-4	-5
Fc1ccc(NC(=S)Nc2nccs2)cc1	0	-5	-4	-7	23*	28*	-3	BODIPY interf DR=>122
COc1cccc(C(=O)N2CCC[C@@H]2C(=O)N2CCC[C@H]2C(=O)NCc2ccccc2)c1	x	x	x	x	-2	x	x
COc1ccc(CN2CCN(c3ccccn3)CC2)c(OC)c1C	16	-2	-3	-8	19*!	-4	-14
O=C(O)c1ccc(-n2cccc2/C=C2/SC(=O)N(CC(=O)N3CCCC3)C2=O)cc1	1	96	-2	85	-15	x	x
O=C(NCc1cccs1)O[C@H]1CC[C@@]23CCCN2C(=O)CCC[C@H]3C1	x	x	x	x	5	x	x
